Experimental findings from PubChem BioAssay (Tox21) are described below.

Several values for one entry are separate records, joined by “and”; a condition that tells them apart may be missing. Identical values can stand only once. Results filed as inconclusive are left out. Some structures have more than one record in an assay (separate samples or runs), and their calls can disagree. Activity calls are given as the source filed them. Unless noted, the call rests on the fitted dose curve; in most records, active means well fitted curve in the direction sought with a large enough effect in the repeat runs; inconclusive means weak or mixed curves; inactive means no such curve, though single readings can be large; an effect the other way counts as inactive or inconclusive.

The nature of assay [1]: qHTS assay to identify small molecule antagonists of the estrogen related receptor (ERR) signaling pathway from Tox21 library - cell viability counter screen (AID 1224834). Further: nearly all actives have a fitted effect of over 30% in size. An outline of the steps: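 Multiplexed viability counter screen in ERR cells: 17.5 h compound exposure at 37 C, CellTiter-Fluor added, 30 min at 37 C/5% CO2, fluorescence read.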
Assay [2] concerns the target Luciferin 4-monooxygenase (Photinus pyralis) (UniProt P08659). Briefly: qHTS assay to identify small molecule inhibitors of firefly luciferase (AID 1224835). Further: nearly all actives have a fitted effect of over 25% in size. The method, boiled down:
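Biochemical qHTS: compounds run as interplate titrations against purified firefly enzyme, with D-luciferin and ATP each at its KM concentration. Light output recorded by CCD imaging.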
Background: Quantitative high-throughput screening tests each substance at several concentrations.

The nature of assay [3]: qHTS assay to identify small molecule agonists of the constitutive androstane receptor (CAR) signaling pathway - cell viability counter screen (AID 1224836). Further: nearly all actives have a fitted effect of over 45% in size. An outline of the steps: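 Cells were seeded and incubated 4 hrs. Compounds were added across 15 concentrations together with PK11195 at 0.75 uM final. Plates were incubated 23 hrs at 37 C. CellTiter-Fluor was added and fluorescence measured.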

Assay [4] can be described thus: qHTS assay to identify small molecule antagonists of the constitutive androstane receptor (CAR) signaling pathway - cell viability counter screen (AID 1224837). Further: nearly all actives have a fitted effect of over 45% in size. The method, boiled down: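 Read-out: CellTiter-Fluor fluorescence after 23 hr at 37 C/5% CO2. Cells: HepG2 double-stable for hCAR and CYP2B6-2.2kb. Compounds tested at 15 concentrations in the presence of CITCO, final concentration 50 nM.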

Assay [5] deals with Nuclear receptor subfamily 1 group I member 3 (Homo sapiens) (UniProt Q14994). Briefly: qHTS assay to identify small molecule antagonists of the constitutive androstane receptor (CAR) signaling pathway (AID 1224838).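 Further: HepG2 cells stably expressing hCAR with CYP2B6 luciferase reporter stimulated by CITCO; nearly all actives have a fitted effect of over 40% in size.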 An outline of the steps:
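Read-out: ONE-Glo luciferase luminescence after 30 min at room temperature. HepG2-CYP2B6-hCAR double-stable cells, compounds in 15-point titration plus 50 nM CITCO final, 24 h at 37 C/5% CO2.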

Assay [6] has the same target. Briefly: qHTS assay to identify small molecule agonists of the constitutive androstane receptor (CAR) signaling pathway (AID 1224839). Further: nearly all actives have a fitted effect of over 15% in size. Further: potency means the concentration at half of the fitted maximal effect.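 On activation: HepG2 cells stably carrying human CAR and a CYP2B6 luciferase reporter.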 The method, boiled down:
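Cells were plated and incubated 4 hrs, then dosed with compounds at 15 concentrations. PK11195 was added to 0.75 uM final. After 24 hrs at 37 C, luciferase luminescence was measured.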

Assay [7] has as its target Thyrotropin receptor (Homo sapiens) (UniProt P16473). Briefly: qHTS assay to identify small molecule agonists of the thyroid stimulating hormone receptor (TSHR) signaling pathway (AID 1224843; calls by dose curve; further: nearly all actives have a fitted effect of over 45% in size). The method, boiled down:
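HEK293/TSHR, 800 cells/well; cpd 30 min RT; add cAMP-d2 + anti-cAMP-cryptate, 1 h RT; fluorescence read on plate reader. 15-pt titration, n=3.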

A short description of assay [8]: qHTS assay to identify small molecule agonists of the hypoxia (HIF-1) signaling pathway - cell viability counter screen (AID 1224844; calls by dose curve; further: nearly all actives have a fitted effect of over 50% in size). The method, boiled down:
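CellTiter-Glo luminescence read-out, 30 min RT, taken in the same wells as the beta-lactamase HRE reporter assay; HRE-bla ME-180 cells, 0.5% dialyzed FBS, 17 hr compound treatment at 37C, 5% CO2.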

The nature of assay [9]: qHTS assay to identify small molecule agonists of H2AX (AID 1224845; active means well fitted activation curve with a large enough effect in the signal ratio in the repeat runs, not every such curve was filed as active; the % refers to the signal ratio). The method, boiled down:
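Wild-type CHO-K1 cells, plated overnight, exposed 3hr at 37C to 15 concentrations (0.76% DMSO final). Lysed, then HTRF anti-pH2AX (S139) cryptate and anti-H2AX-d2 antibodies, 24 hr room temperature; 665/620 nm emission read.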

Assay [10] is described as follows: qHTS assay to identify small molecule agonists of the hypoxia (HIF-1) signaling pathway (AID 1224846; active means well fitted activation curve with a large enough effect in the signal ratio in the repeat runs, not every such curve was filed as active; the % refers to the signal ratio). The method, boiled down: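 Beta-lactamase FRET read-out (CCF4-AM substrate) from ME-180 cells carrying an HRE-driven bla reporter, after 17 hrs compound exposure at 37C/5% CO2. Cells were seeded at 2,000 per well in 0.5% dialyzed FBS medium and preincubated 5 hrs.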

Assay [11] is described as follows: qHTS assay to identify small molecule agonists of H2AX - cell viability counter screen (AID 1224847; calls by dose curve; further: top concentration of the series differs between compounds; nearly all actives have a fitted effect of over 30% in size). The method, boiled down:
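Cytotoxicity counter screen in wild-type CHO-K1 cells: a 3 hr compound treatment at 37C across 15 concentrations, followed by CellTiter-Glo luminescence to gauge viable cells.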

The nature of assay [12]: qHTS RealTime-Glo MT Cell Viability Assay in HepG2 cells - 24 hour (AID 1224867). Further: nearly all actives have a fitted effect of over 50% in size. An outline of the steps: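 HepG2 suspension premixed with RealTime-Glo reagents is plated at 600 cells per well and left 5 h at 37 C/5% CO2. Compounds in DMSO then go in, and bioluminescence reflecting viable cell number is recorded over 40 h.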
The nature of assay [13]: qHTS RealTime-Glo MT Cell Viability Assay in HEK293 cells - 32 hour (AID 1224868). Further: nearly all actives have a fitted effect of over 50% in size. Further: potency means the concentration at half of the fitted maximal effect. An outline of the steps: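 Reads taken at 0, 8, 16, 24, 32 and 40 h from the same wells. HEK293 cells (600/well) carried RealTime-Glo reagents from seeding, with compound added after a 5 h settle at 37 C.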
The nature of assay [14]: A CellTox Green Cytotoxicity Assay to monitor cytotoxicity in HEK293 cells - 0 hour (AID 1224869). Further: nearly all actives have a fitted effect of over 50% in size. An outline of the steps: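 Read-out: fluorescence of a cell-impermeant cyanine dye staining DNA of dead cells, proportional to cytotoxicity. HEK293, 600 cells/well with reagent, compound (23 nL DMSO) added after 5 h; reads at 0, 8, 16, 24, 32, 40 h.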
Assay [15] is described as follows: qHTS RealTime-Glo MT Cell Viability Assay in HepG2 cells - 40 hour (AID 1224870). Further: nearly all actives have a fitted effect of over 50% in size. An outline of the steps: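 HepG2 cells (600/well) mixed with RealTime-Glo MT reagent, settled 5 h at 37 C/5% CO2 before compound addition. Nonlytic NanoLuc luminescence from viable-cell prosubstrate reduction read repeatedly during 40 h treatment at 37 C.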
A short description of assay [16]: qHTS assay to identify small molecule antagonists of the estrogen related receptor signaling pathway with the pleiotropic PPARgamma coactivator (PGC) from Tox21 10K library - cell viability counter screen (AID 1224840; active means well fitted cell-killing curve with a large enough effect in the repeat runs, not every such curve was filed as active; further: nearly all actives have a fitted effect of over 40% in size). An outline of the steps:
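Fluorescence read-out of CellTiter-Fluor viability reagent, added after cells had been exposed to compound in DMSO for 17.5 h at 37 C; 30 min development at 37 C/5% CO2. Cells: PGC/ERR line, 2,000/well.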

Assay [17] in a line: qHTS assay to identify small molecule antagonists of the estrogen related receptor signaling pathway with the pleiotropic PPARgamma coactivator (PGC) from Tox21 10K library (AID 1224841; call rule not given here; further: potency means the concentration at half of the fitted maximal effect). The method, boiled down:
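Luminescence read-out (One-Glo luciferase reagent, 30 min at room temperature) from PGC/ERR cells exposed to DMSO-dissolved test compounds for 18 h at 37 C; cells, 2,000 per well, had been preincubated 6 h before compound transfer.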

A short description of assay [18]: qHTS assay to identify small molecule agonists of the estrogen related receptor signaling pathway with the pleiotropic PPARgamma coactivator (PGC) from Tox21 10K library (AID 1224842). Further: nearly all actives have a fitted effect of over 15% in size. The method, boiled down: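 PGC/ERR reporter cell line, 2,000 cells per well, incubated 6 h at 37 C before 23 nL compound in DMSO was added. After 18 h at 37 C, One-Glo luminescence read following 30 min at room temperature.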

Assay [19] is described as follows: qHTS assay to identify small molecule antagonists of the estrogen related receptor (ERR) signaling pathway from Tox21 library (AID 1224848). Further: nearly all actives have a fitted effect of over 50% in size. The method, boiled down: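 Compounds dissolved in DMSO are pin-transferred onto ERR reporter cells (2,000 per well) that have settled for 6 h at 37 C. Plates then incubate 18 h at 37 C before ONE-Glo luciferase reagent and a luminescence read 30 min later.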

Assay [20] is described as follows: qHTS assay to identify small molecule agonists of the estrogen related receptor (ERR) signaling pathway from Tox21 library (AID 1224849; calls by dose curve; further: nearly all actives have a fitted effect of over 15% in size). The conditions noted are these: ERR reporter cell line, ONE-Glo luciferase, 18 h; at 92.4 µM (top of the series). The method, boiled down: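 Luminescence readout (ONE-Glo, 30 min RT) after 18 h compound exposure at 37 C of NTP-supplied ERR reporter cells; cells were plated 6 h before compound addition by pin tool.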
On the % scale 0 is the no-effect control and ±100 the full control effect.

Sequence of Nuclear receptor subfamily 1 group I member 3 (Homo sapiens) (Q14994 whole entry, looked up): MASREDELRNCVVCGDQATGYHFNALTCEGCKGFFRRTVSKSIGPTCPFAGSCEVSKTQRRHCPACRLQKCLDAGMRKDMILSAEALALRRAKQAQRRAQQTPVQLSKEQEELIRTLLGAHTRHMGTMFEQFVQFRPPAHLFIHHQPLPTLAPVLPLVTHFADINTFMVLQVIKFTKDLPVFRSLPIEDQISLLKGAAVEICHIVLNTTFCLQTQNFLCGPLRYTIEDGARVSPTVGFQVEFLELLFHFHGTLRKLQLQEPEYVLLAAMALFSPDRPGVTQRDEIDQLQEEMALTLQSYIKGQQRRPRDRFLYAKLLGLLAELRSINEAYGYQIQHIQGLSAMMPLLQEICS
Sequence of Luciferin 4-monooxygenase (Photinus pyralis) (P08659 whole entry, looked up): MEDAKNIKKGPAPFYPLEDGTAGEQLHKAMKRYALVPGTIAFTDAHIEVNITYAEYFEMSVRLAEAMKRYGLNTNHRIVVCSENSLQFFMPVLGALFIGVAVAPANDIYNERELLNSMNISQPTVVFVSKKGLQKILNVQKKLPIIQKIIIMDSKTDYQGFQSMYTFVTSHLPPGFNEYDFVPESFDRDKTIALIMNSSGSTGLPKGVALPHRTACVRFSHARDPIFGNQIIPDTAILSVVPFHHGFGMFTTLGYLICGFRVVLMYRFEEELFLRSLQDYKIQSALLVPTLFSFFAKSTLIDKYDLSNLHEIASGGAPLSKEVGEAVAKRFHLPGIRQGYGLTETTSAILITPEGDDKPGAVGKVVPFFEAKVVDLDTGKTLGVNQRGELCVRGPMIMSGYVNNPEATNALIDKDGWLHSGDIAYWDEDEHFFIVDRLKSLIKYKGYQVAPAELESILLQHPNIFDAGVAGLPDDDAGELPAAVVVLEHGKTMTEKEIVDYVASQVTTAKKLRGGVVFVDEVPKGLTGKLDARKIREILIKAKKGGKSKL
Sequence of Thyrotropin receptor (Homo sapiens) (P16473 whole entry, looked up): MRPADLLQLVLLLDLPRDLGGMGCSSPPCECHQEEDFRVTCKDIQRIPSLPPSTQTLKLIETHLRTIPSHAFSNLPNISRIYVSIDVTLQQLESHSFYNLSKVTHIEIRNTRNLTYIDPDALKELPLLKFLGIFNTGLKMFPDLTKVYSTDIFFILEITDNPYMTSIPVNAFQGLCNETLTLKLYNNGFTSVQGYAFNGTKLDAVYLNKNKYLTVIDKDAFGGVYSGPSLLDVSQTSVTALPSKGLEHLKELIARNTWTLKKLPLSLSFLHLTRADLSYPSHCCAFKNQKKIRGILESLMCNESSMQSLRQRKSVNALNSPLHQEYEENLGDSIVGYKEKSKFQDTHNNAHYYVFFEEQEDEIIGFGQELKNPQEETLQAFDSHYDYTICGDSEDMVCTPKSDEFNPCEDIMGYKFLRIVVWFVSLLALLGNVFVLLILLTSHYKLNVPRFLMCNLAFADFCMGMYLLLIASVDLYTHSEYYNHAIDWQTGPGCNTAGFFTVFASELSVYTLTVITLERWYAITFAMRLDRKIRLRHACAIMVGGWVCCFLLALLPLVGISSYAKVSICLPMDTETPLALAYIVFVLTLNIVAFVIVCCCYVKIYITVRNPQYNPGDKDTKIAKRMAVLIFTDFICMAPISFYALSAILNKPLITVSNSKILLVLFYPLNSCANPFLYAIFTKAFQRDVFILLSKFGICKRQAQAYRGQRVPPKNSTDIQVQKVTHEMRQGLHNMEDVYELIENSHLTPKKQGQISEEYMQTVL

Consider `Cc1ccc(C)c(S(=O)(=O)O)c1`, for which the Potency entry in assay [1], in [2], in assay [3], in assay [4], in assay [5] and in [6] was “inactive” each time. For the same molecule, the Potency result in assay [7], in [8], in assay [9], in [11], in assay [12] and in assay [13] was “inactive” each time. Also, the Potency entry in [14] and in [15] was “inactive” throughout. The molecule was classed as inactive in [10].
As for `Cc1ccccc1C=O`, the Potency result in assay [1], in [2], in [3], in assay [4], in [5] and in [6] was “inactive” in each case. Besides, the Potency result in assay [7], in assay [8], in assay [9], in assay [11], in [12] and in [13] was “inactive” throughout. Moreover, the Potency result in [14] and in assay [15] was “inactive” in each case. The result in assay [10] was inactive.
With `O=C1CCCCCCCCCCC1`, the Potency entry in assay [1], in assay [2], in assay [3], in assay [4], in assay [5] and in assay [6] was “inactive” in each case. Further, the Potency entry in assay [7], in [8], in assay [9], in [11], in assay [12] and in [13] was “inactive” each time. The Potency entry in assay [14] and in assay [15] was “inactive” each time. Further, the call in assay [10] was inactive.
Consider `CC(C)(CO)CO`, for which the Potency result in [1], in [2], in assay [3], in assay [4], in [16] and in assay [17] was “inactive” throughout. Further, the Potency entry in [18], in assay [7], in assay [8], in assay [9], in [11] and in [19] was “inactive” throughout. Further, the Potency entry in assay [12], in assay [13], in assay [14] and in [15] was “inactive” throughout. Further, in [10], the result was inactive. Further, the activity change, positive = activation in assay [20] was 2.96% (inactive) and 5.63% (inactive).
Regarding `COc1cc(NC(=O)CC(C)=O)c(OC)cc1Cl`, the Potency result in assay [1], in [2], in assay [3], in assay [4], in assay [5] and in assay [18] was “inactive” each time. Moreover, the Potency entry in assay [7], in [8], in assay [9], in assay [11], in assay [19] and in assay [12] was “inactive” in each case. In addition, the Potency result in [14] and in assay [15] was “inactive” in each case. In addition, the Potency in assay [6] was 61.4 µM (active) and 61.1 µM (active); in assay [17] it was 38.7 µM (active); in assay [13] it was “inactive and 11 µM (active)”. Moreover, the call in assay [10] was inactive. Further, the activity change, positive = activation in [20] is -16.1% (inactive) and -21.5% (inactive).
As for `CCCCC(=O)O`, the Potency result in assay [1], in assay [2], in assay [3], in assay [4], in [5] and in assay [6] was “inactive” throughout. In addition, the Potency result in [7], in [8], in [9], in assay [11], in [12] and in assay [13] was “inactive” each time. Moreover, the Potency entry in [14] and in [15] was “inactive” each time. Also, in assay [10], the molecule was classed as inactive.
For `O=Cc1ccc(CO)o1`, the Potency entry in assay [1], in assay [2], in assay [3], in [4], in assay [5] and in assay [6] was “inactive” throughout. Further, the Potency result in [17], in assay [18], in assay [7], in [8], in assay [9] and in [11] was “inactive” throughout. In addition, the Potency result in [19], in [12], in assay [13], in assay [14] and in [15] was “inactive” in each case. For the same molecule, in [10], the molecule was called inactive. Further, the activity change, positive = activation in assay [20] was 0.746% (inactive) and -3.97% (inactive).
In the case of `CC(=O)OC/C=C(\C)CCC=C(C)C`, the Potency entry in assay [1], in [2], in assay [3], in assay [4], in assay [5] and in assay [6] was “inactive” in each case. Also, the Potency entry in assay [7], in assay [8], in [9], in assay [11], in assay [12] and in assay [13] was “inactive” each time. For the same molecule, the Potency entry in assay [14] and in assay [15] was “inactive” in each case. Besides, the molecule was classed as inactive in assay [10].
